These results are taken from paper doi:10.1101/2024.03.05.583629.

Chain of pT7_6His-AlfaTag-HOXD13 (P35453 263-343): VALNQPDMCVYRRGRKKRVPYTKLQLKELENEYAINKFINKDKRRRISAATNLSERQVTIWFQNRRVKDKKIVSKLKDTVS

This assay has as its target pT7_6His-AlfaTag-HOXD13 (human, UniProt P35453 263-343). Briefly: PADIT-seq. To be noted: dsDNA, one strand shown.
Turning to “CTCGAGGATATCAAGATCTGGCCTCGGCCGCCCATATGGAACCTCTAGCTAGCCGACTCACTATAGGGATAATCGCCCTGAGCAAAGACC”, the binding signal is -0.841 ± 0.12 log2FC.

Sequence “CTCGAGGATATCAAGATCTGGCCTCGGCCTCCTAAAAGGAACCTCTAGCTAGCCGACTCACTATAGGGATAATCGCCCTGAGCAAAGACC” returned a binding signal of 0.715 ± 0.108 log2FC.

On to “CTCGAGGATATCAAGATCTGGCCTCGGCATTTTACACGGAACCTCTAGCTAGCCGACTCACTATAGGGATAATCGCCCTGAGCAAAGACC”, for which the binding signal was 2.19 ± 0.0742 log2FC.

As to “CTCGAGGATATCAAGATCTGGCCTCGGCCTTTTAGATGGAACCTCTAGCTAGCCGACTCACTATAGGGATAATCGCCCTGAGCAAAGACC”, the binding signal was found to be 0.264 ± 0.0998 log2FC.

“CTCGAGGATATCAAGATCTGGCCTCGGCTTCTTAAAAGGAACCTCTAGCTAGCCGACTCACTATAGGGATAATCGCCCTGAGCAAAGACC” gave a binding signal of 0.549 ± 0.0953 log2FC.

The sequence “CTCGAGGATATCAAGATCTGGCCTCGGCGTTTTATCGGGAACCTCTAGCTAGCCGACTCACTATAGGGATAATCGCCCTGAGCAAAGACC” registered a binding signal of 1.63 ± 0.0875 log2FC.

Consider “CTCGAGGATATCAAGATCTGGCCTCGGCAGCCTAAAAGGAACCTCTAGCTAGCCGACTCACTATAGGGATAATCGCCCTGAGCAAAGACC”, for which the binding signal is -0.607 ± 0.118 log2FC.

Take “CTCGAGGATATCAAGATCTGGCCTCGGCCGCTATCGCGGAACCTCTAGCTAGCCGACTCACTATAGGGATAATCGCCCTGAGCAAAGACC”: the binding signal is -0.806 ± 0.119 log2FC.

For the sequence “CTCGAGGATATCAAGATCTGGCCTCGGCATTTTATTAGGAACCTCTAGCTAGCCGACTCACTATAGGGATAATCGCCCTGAGCAAAGACC”, the binding signal worked out at 3.28 ± 0.0692 log2FC.

For the sequence “CTCGAGGATATCAAGATCTGGCCTCGGCGGGGTAAAAGGAACCTCTAGCTAGCCGACTCACTATAGGGATAATCGCCCTGAGCAAAGACC”, the binding signal is -0.462 ± 0.0883 log2FC.

“CTCGAGGATATCAAGATCTGGCCTCGGCCGCTAACGCGGAACCTCTAGCTAGCCGACTCACTATAGGGATAATCGCCCTGAGCAAAGACC”: the binding signal was -0.899 ± 0.132 log2FC.

In turn, “CTCGAGGATATCAAGATCTGGCCTCGGCGAGATAAAAGGAACCTCTAGCTAGCCGACTCACTATAGGGATAATCGCCCTGAGCAAAGACC” registered a binding signal of 0.43 ± 0.0919 log2FC.
